# Laboratory results as given in the supplement of paper PMC9023506.
# Counter-ions that a name gives are not always drawn.
# System: Danio rerio larvae (5 dpf)
# Assay: optomotor response to red moving lines, difference vs DMSO (percentage points (treated minus DMSO)); higher = more of the behaviour than the DMSO vehicle control
# Settings: 10 µM; exposure time: 3 h pre-incubation + 3 h imaging
# Outline: (§1)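 Library drugs were diluted 1000× from DMSO stocks into egg water to reach 10 µM and applied to 5-dpf wild-type zebrafish larvae in 96-well ProxiPlates, 48 larvae per drug. The larvae stayed exposed for 3 h before imaging and for the 3 h of imaging at 28.5 °C. Behaviour scores, given in percentage points, are the treated mean minus the vehicle mean for movement and upper-half location.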
row,Structure (SMILES),optomotor response to red moving lines
1,CCOC(=O)[C@H](CCc1ccccc1)N[C@H]1CCc2ccccc2N(CC(=O)O)C1=O [Benazepril hydrochloride],13
2,CCc1c2c(nc3ccc(OC(=O)N4CCC(N5CCCCC5)CC4)cc13)-c1cc3c(c(=O)n1C2)COC(=O)[C@]3(O)CC,-8.71
3,COc1c(C)c2c(c(O)c1C/C=C(\C)CCC(=O)OCCN1CCOCC1)C(=O)OC2 [Mycophenolate mofetil],12.2
4,CC(C)n1c(/C=C/C(O)CC(O)CC(=O)O)c(-c2ccc(F)cc2)c2ccccc21 (configuration not stated) [Fluvastatin sodium],-2.5
5,C[C@@H]1C[C@H]2[C@@H]3CCC4=CC(=O)C=C[C@]4(C)[C@@]3(F)[C@@H](O)C[C@]2(C)[C@@]1(O)C(=O)CO [Dexamethasone],-2.54
6,CCOC(=O)[C@H](CCc1ccccc1)N[C@@H](C)C(=O)N1[C@H](C(=O)O)C[C@@H]2CCC[C@@H]21 [Ramipril],-1.65
7,CC(C)Nc1cccnc1N1CCN(C(=O)c2cc3cc(NS(C)(=O)=O)ccc3[nH]2)CC1 [Delavirdine mesylate],-0.668
8,CCOC(=O)C1=C(C)NC(C)=C(C(=O)OC)C1c1cccc(Cl)c1Cl (configuration not stated) [Felodipine],4.89
9,CCOC(=O)N1CCC(=C2c3ccc(Cl)cc3CCc3cccnc32)CC1 [Loratidine],-14.1
10,O=C(c1ccc(OCCN2CCCCC2)cc1)c1c(-c2ccc(O)cc2)sc2cc(O)ccc12 [Raloxifene hydrochloride],3.63
11,CCOc1nc2cccc(C(=O)O)c2n1Cc1ccc(-c2ccccc2-c2nnn[nH]2)cc1 [Candesartan],4.89
12,CN1CC2c3ccccc3Oc3ccc(Cl)cc3C2C1 (configuration not stated) [Asenapine maleate],-5.48
13,COc1cc([C@@H]2c3cc4c(cc3[C@@H](O[C@@H]3O[C@@H]5CO[C@@H](C)O[C@H]5[C@H](O)[C@H]3O)[C@H]3COC(=O)[C@H]23)OCO4)cc(OC)c1O [Etoposide],2.25
14,COc1cc2nccc(Oc3ccc(NC(=O)C4(C(=O)Nc5ccc(F)cc5)CC4)cc3)c2cc1OC,-13.9
15,COc1ccccc1OCCNCC(O)COc1cccc2[nH]c3ccccc3c12 (configuration not stated) [Carvedilol],1.15
16,Nc1nc(Cl)nc2c1ncn2[C@@H]1O[C@H](CO)[C@@H](O)[C@@H]1F [Clofarabine],1.11
17,Cc1ccc(N(CC2=NCCN2)c2cccc(O)c2)cc1 [Phentolamine Mesylate],14.5
18,CC(=O)Oc1ccccc1C(=O)O [Aspirin],7.38
19,CC(C)CN(C[C@@H](O)[C@H](Cc1ccccc1)NC(=O)O[C@H]1CO[C@H]2OCC[C@H]21)S(=O)(=O)c1ccc(N)cc1 [Darunavir],4.11
20,COc1cc(Nc2c(C#N)cnc3cc(OCCCN4CCN(C)CC4)c(OC)cc23)c(Cl)cc1Cl [Bosutinib],3.82
21,Cc1cc(C2CCCCC2)n(O)c(=O)c1 [Ciclopirox],-5.18
22,COc1ccc(C[C@@H](C)NC[C@H](O)c2ccc(O)c(NC=O)c2)cc1 [Arformoterol tartrate],-7.51
23,CN1CCC[C@@H]1Cc1c[nH]c2ccc(CCS(=O)(=O)c3ccccc3)cc12 [Eletriptan hydrobromide],4.39
24,C[C@H]1O[C@H](O[C@H]2[C@H](O)[C@@H](O)[C@@H](O[C@H]3[C@H](O)[C@@H](O)C(O)O[C@@H]3CO)O[C@@H]2CO)[C@H](O)[C@@H](O)[C@@H]1N[C@H]1C=C(CO)[C@@H](O)[C@H](O)[C@H]1O (some centres not stated) [Acarbose],6

# System: Danio rerio larvae (5 dpf)
# Assay: activity during period 15 (no stimuli), difference vs DMSO (percentage points (treated minus DMSO)); higher = more of the behaviour than the DMSO vehicle control
# Settings: 10 µM; exposure time: 3 h pre-incubation + 3 h imaging
# Outline: as §1
row,Structure (SMILES),activity during period 15
1,CCOC(=O)[C@H](CCc1ccccc1)N[C@H]1CCc2ccccc2N(CC(=O)O)C1=O [Benazepril hydrochloride],4.55
2,CCc1c2c(nc3ccc(OC(=O)N4CCC(N5CCCCC5)CC4)cc13)-c1cc3c(c(=O)n1C2)COC(=O)[C@]3(O)CC,-8.3
3,COc1c(C)c2c(c(O)c1C/C=C(\C)CCC(=O)OCCN1CCOCC1)C(=O)OC2 [Mycophenolate mofetil],-0.943
4,CCOC(=O)[C@H](CCc1ccccc1)N[C@@H](C)C(=O)N1[C@H](C(=O)O)C[C@@H]2CCC[C@@H]21 [Ramipril],-2.34
5,CCOc1nc2cccc(C(=O)O)c2n1Cc1ccc(-c2ccccc2-c2nnn[nH]2)cc1 [Candesartan],-1.51
6,COc1ccccc1OCCNCC(O)COc1cccc2[nH]c3ccccc3c12 (configuration not stated) [Carvedilol],-6.43
7,Nc1nc(Cl)nc2c1ncn2[C@@H]1O[C@H](CO)[C@@H](O)[C@@H]1F [Clofarabine],-4.3
8,CCC(C)(C)C(=O)O[C@H]1C[C@@H](C)C=C2C=C[C@H](C)[C@H](CC[C@@H]3C[C@@H](O)CC(=O)O3)[C@H]21 [Simvastatin],-3.71
9,Cc1ccsc1C(=CCCN1CCC[C@@H](C(=O)O)C1)c1sccc1C [Tiagabine hydrochloride],10.4
10,COc1cc(Nc2c(C#N)cnc3cc(OCCCN4CCN(C)CC4)c(OC)cc23)c(Cl)cc1Cl [Bosutinib],-11.7
11,CC(=O)Nc1ccc(O)cc1 [Acetaminophen],8.08
12,COc1ccc(C[C@@H](C)NC[C@H](O)c2ccc(O)c(NC=O)c2)cc1 [Arformoterol tartrate],46.5
13,CC/C(=C(\c1ccccc1)c1ccc(OCCN(C)C)cc1)c1ccccc1 [Tamoxifen citrate],20.1
